Compounds without any hit were thinned out: in the full panel of roughly 79,000, 15% have a hit. The source made the active and inactive calls. Cut-off read from the data, not from the text of the source: active = growth inhibition above about 70%; inactive = the rest.
Experiments:
[1] = NCI Yeast Anticancer Drug Screen. Data for the rad52 strain (AID 147);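 note: 0% = growth of vehicle-treated control cultures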; details: S. cerevisiae rad52 mutant growth inhibition, active compounds read high
Outline: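 Inhibition of yeast growth, referenced to vehicle controls, was the measured output for a strain with defective DNA damage repair.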

[2] = NCI Yeast Anticancer Drug Screen. Data for the wt1 strain (AID 149);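 note: 0% = growth of vehicle-treated wt1 cultures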; details: S. cerevisiae wt1 strain (SPY 50644) growth inhibition, active compounds read high
Outline: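 Each compound is tested on wt1 yeast and the loss of growth versus vehicle gives the inhibition value.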

[3] = NCI Yeast Anticancer Drug Screen. Data for the rad50EPP+ strain (AID 151);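 note: 0% = growth of vehicle-treated control cultures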; details: S. cerevisiae rad50 mutant strain, active compounds read high
Outline: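 Genetically defined yeast (rad50EPP+, DNA damage repair alteration) is grown with compound, and inhibition of growth is expressed relative to vehicle-treated controls.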

[4] = NCI Yeast Anticancer Drug Screen. Data for the mgt1 strain (AID 153); details: S. cerevisiae mgt1 mutant growth inhibition, active compounds read high
Outline: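 In the mgt1 strain, test compounds were added and growth inhibition was determined relative to vehicle-treated controls.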

[5] = NCI Yeast Anticancer Drug Screen. Data for the rad50 strain (AID 155);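 note: 0% = growth of vehicle-only cultures of the same strain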; details: S. cerevisiae rad50 strain growth inhibition, active compounds read high
Outline: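 Vehicle-treated cultures provide the reference for the growth inhibition reported for compound-exposed, repair-deficient yeast.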

[6] = NCI Yeast Anticancer Drug Screen. Data for the mec2-1 strain (AID 157); details: S. cerevisiae mec2-1 strain, active compounds read high
Outline: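 Each compound was tested on mec2-1 yeast, a strain altered in DNA damage repair or cell cycle control. Growth inhibition is reported relative to vehicle.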

[7] = NCI Yeast Anticancer Drug Screen. Data for the rad14 strain (AID 159);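 note: 0% = growth of vehicle-treated control cultures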; details: S. cerevisiae rad14 strain growth inhibition, active compounds read high
Outline: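 Inhibition of growth is reported for a repair-deficient yeast mutant following compound treatment, calculated relative to cultures that received vehicle.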

[8] = NCI Yeast Anticancer Drug Screen. Data for the sgs1 mgt1 strain (AID 161);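 note: 0% = growth of cultures given vehicle only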; details: S. cerevisiae sgs1 mgt1 strain, active compounds read high
Outline: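 Mutant yeast exposed to compound; growth scored against vehicle-only wells.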

[9] = NCI Yeast Anticancer Drug Screen. Data for the CLN2oe strain (AID 163);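 note: 0% = growth of vehicle-only control cultures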; details: S. cerevisiae CLN2oe strain, active compounds read high
Outline: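 First, the altered yeast strain was treated with each compound; second, its growth was measured; finally, inhibition was derived by comparison with vehicle controls.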

[10] = NCI Yeast Anticancer Drug Screen. Data for the cln2 rad14 strain (AID 165);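 note: 0% = growth equal to vehicle treated cultures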; details: S. cerevisiae cln2 rad14 strain, active compounds read high
Outline: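 Test compounds were added to cln2 rad14 yeast cultures; inhibition of growth was then determined by comparison with vehicle treatment.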

[11] = NCI Yeast Anticancer Drug Screen. Data for the bub3 strain (AID 167); details: S. cerevisiae bub3 mutant strain, active compounds read high
Outline: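 Mutant yeast screening strain plus compound; vehicle-treated cultures serve as the 0% inhibition reference.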

[12] = NCI Yeast Anticancer Drug Screen. Data for the wt2 strain (AID 169); details: S. cerevisiae wt2 strain growth inhibition, active compounds read high
Outline: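 The panel's yeast strains carry defined changes in DNA repair or cell cycle genes. Each strain is grown with compound, and growth loss is scored relative to vehicle.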

[13] = NCI Yeast Anticancer Drug Screen. Data for the mlh1 strain (AID 171);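 note: 0% = growth of vehicle-treated control cultures of the same strain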; details: S. cerevisiae mlh1 strain growth inhibition, active compounds read high
Outline: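 Inhibition values reflect reduced yeast growth in the presence of compound, referenced to vehicle controls, using a strain chosen for its alteration in DNA repair or cell cycle control.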

[14] = NCI Yeast Anticancer Drug Screen. Data for the sgs1 strain (AID 173);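 note: 0% = growth of vehicle-only control cultures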; details: S. cerevisiae sgs1 mutant, active compounds read high
Outline: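 Vehicle-treated cultures served as reference for growth inhibition of a yeast strain altered in DNA damage repair or cell cycle control after compound exposure.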

[15] = NCI Yeast Anticancer Drug Screen. Data for the mlh1 rad18 strain (AID 175); details: S. cerevisiae mlh1 rad18 strain growth inhibition, active compounds read high
Outline: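 Inhibition values reflect reduced growth of mutant yeast versus vehicle-treated controls following compound exposure; the mutations affect DNA damage repair.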

[16] = NCI Yeast Anticancer Drug Screen. Data for the rad18 strain (AID 177); details: S. cerevisiae rad18 mutant growth inhibition, active compounds read high
Outline: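 Steps: expose repair-mutant yeast to compound; measure growth; express as inhibition relative to vehicle control.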

[17] = at 5.0 µM (retest, dose inferred, filed as 0.5)
[18] = at 50.0 µM (retest, dose inferred, filed as 5.0)

Measured: growth inhibition

Nc1ccc(S(=O)(=O)Nc2nc3c(c(=O)[nH]2)CCCC3)cc1
active: [1]; at 11.0 µM 87% | [1]; at 33.0 µM 99% | [1]; at 100.0 µM 99% | [2]; at 11.0 µM 93% | [2]; at 33.0 µM 99% | [2]; at 100.0 µM 100% | [3]; at 11.0 µM 80% | [3]; at 33.0 µM 99% | [3]; at 100.0 µM 99% | [4]; at 33.0 µM 98% | [4]; at 100.0 µM 99% | [5]; at 11.0 µM 93% | [5]; at 33.0 µM 99% | [5]; [18] 98% | [5]; at 50.0 µM 99.5% | [5]; at 100.0 µM 99% | [6]; at 33.0 µM 99% | [6]; [18] 99% | [6]; at 50.0 µM 99.5% | [6]; at 100.0 µM 99% | [7]; at 11.0 µM 94% | [7]; at 33.0 µM 100% | [7]; at 100.0 µM 100% | [8]; [18] 99% | [8]; at 50.0 µM 99.5% | [9]; at 33.0 µM 99% | [9]; at 100.0 µM 99% | [10]; [18] 99% | [10]; at 50.0 µM 99.2% | [11]; at 11.0 µM 92% | [11]; at 33.0 µM 99% | [11]; [18] 98% | [11]; at 50.0 µM 99.3% | [11]; at 100.0 µM 99% | [12]; at 3.7 µM 73% | [12]; at 11.0 µM 99% | [12]; at 33.0 µM 100% | [12]; at 100.0 µM 100% | [13]; at 11.0 µM 75% | [13]; at 33.0 µM 99% | [13]; at 100.0 µM 99% | [14]; at 11.0 µM 95% | [14]; at 33.0 µM 99% | [14]; at 100.0 µM 99% | [15]; [17] 84% | [15]; [18] 99% | [15]; at 50.0 µM 99.4% | [16]; at 11.0 µM 85% | [16]; at 33.0 µM 99% | [16]; at 100.0 µM 99%
inactive: [1]; at 1.2 µM 14% | [1]; at 3.7 µM 18% | [2]; at 1.2 µM 5% | [2]; at 3.7 µM 31% | [3]; at 1.2 µM 12% | [3]; at 3.7 µM 47% | [4]; at 1.2 µM 2% | [4]; at 3.7 µM 0% | [4]; at 11.0 µM 50% | [5]; at 1.2 µM 21% | [5]; at 3.7 µM 22% | [5]; [17] 31% | [6]; at 1.2 µM 0% | [6]; at 3.7 µM 4% | [6]; [17] 28% | [6]; at 11.0 µM 48% | [7]; at 1.2 µM 19% | [7]; at 3.7 µM 33% | [8]; [17] 44% | [9]; at 1.2 µM 5% | [9]; at 3.7 µM 5% | [9]; at 11.0 µM 21% | [10]; [17] 8% | [11]; at 1.2 µM 33% | [11]; at 3.7 µM 40% | [11]; [17] 14% | [12]; at 1.2 µM 29% | [13]; at 1.2 µM 8% | [13]; at 3.7 µM 20% | [14]; at 1.2 µM 36% | [14]; at 3.7 µM 47% | [16]; at 1.2 µM 33% | [16]; at 3.7 µM 48%

CCCCCCCCCC(=O)N(CCC)CCC
active: [1]; at 100.0 µM 96% | [2]; at 33.0 µM 79% | [2]; at 100.0 µM 98% | [3]; at 100.0 µM 77% | [4]; at 100.0 µM 96% | [5]; [17] 97% | [5]; [18] 96% | [5]; at 50.0 µM 90.9% | [5]; at 100.0 µM 97% | [6]; [17] 97% | [6]; at 33.0 µM 73% | [6]; [18] 98% | [6]; at 50.0 µM 93.3% | [6]; at 100.0 µM 97% | [7]; at 100.0 µM 97% | [8]; at 50.0 µM 92.9% | [9]; at 100.0 µM 98% | [10]; at 50.0 µM 91.1% | [11]; [18] 73% | [11]; at 50.0 µM 92% | [11]; at 100.0 µM 97%
inactive: [1]; at 1.2 µM -11% | [1]; at 3.7 µM -15% | [1]; at 11.0 µM -19% | [1]; at 33.0 µM 42% | [2]; at 1.2 µM -10% | [2]; at 3.7 µM -10% | [2]; at 11.0 µM -17% | [3]; at 1.2 µM 1% | [3]; at 3.7 µM 9% | [3]; at 11.0 µM 11% | [3]; at 33.0 µM 43% | [4]; at 1.2 µM -14% | [4]; at 3.7 µM -20% | [4]; at 11.0 µM -25% | [4]; at 33.0 µM 0% | [5]; at 1.2 µM 2% | [5]; at 3.7 µM -8% | [5]; at 11.0 µM -2% | [5]; at 33.0 µM 48% | [6]; at 1.2 µM -4% | [6]; at 3.7 µM 1% | [6]; at 11.0 µM -15% | [7]; at 1.2 µM -9% | [7]; at 3.7 µM -6% | [7]; at 11.0 µM -15% | [7]; at 33.0 µM 29% | [8]; [17] -38% | [8]; [18] 56% | [9]; at 1.2 µM 3% | [9]; at 3.7 µM -2% | [9]; at 11.0 µM 0% | [9]; at 33.0 µM 45% | [10]; [17] 48% | [10]; [18] 65% | [11]; at 1.2 µM -29% | [11]; at 3.7 µM -27% | [11]; [17] -7% | [11]; at 11.0 µM -37% | [11]; at 33.0 µM 67%
